Data from PubChem BioAssay (NCATS).
Inconclusive results are not listed. Calls of active or inactive are those of the source. Unless noted, calls come from the whole dose curve.

Experiments:
[1] = qHTS for Inhibitors of the Functional Ribonucleoprotein Complex (vRNP) of Lassa (LASV) Arenavirus: LASV Primary Screen - GLuc reporter signal (AID 1347082; calls by dose curve; tested in HEK293 reporter line; note: nearly all actives have a fitted effect of over 60% in size); conditions: LASV minigenome vRNP, Gaussia luciferase reporter; series mostly up to 57.5 µM
[2] = qHTS for Inhibitors of the Functional Ribonucleoprotein Complex (vRNP) of Lassa (LASV) Arenavirus: Viability assay - alamar blue signal for LASV Primary Screen (AID 1347083; calls by dose curve; tested in HEK293 reporter line; note: nearly all actives have a fitted effect of over 80% in size); conditions: cell viability, alamar blue fluorescence (LASV minigenome counter-screen); series mostly up to 57.5 µM
[3] = qHTS for Inhibitors of the Functional Ribonucleoprotein Complex (vRNP) of Lymphocytic Choriomeningitis Arenaviruses (LCMV): Viability assay - alamar blue signal for LCMV Primary Screen (AID 1347085; calls by dose curve; tested in HEK293 reporter line; note: nearly all actives have a fitted effect of over 80% in size); conditions: alamar blue viability counter-screen, LCMV vRNP screen cells; series mostly up to 57.5 µM
[4] = molecular target: Nucleoprotein (Lymphocytic choriomeningitis virus (strain Armstrong)) (UniProt P09992); assay: qHTS for Inhibitors of the Functional Ribonucleoprotein Complex (vRNP) of Lymphocytic Choriomeningitis Arenaviruses (LCMV): LCMV Primary Screen - GLuc reporter signal (AID 1347086); conditions: LCMV minigenome vRNP cell assay, Gaussia luciferase reporter; series mostly up to 57.5 µM; note: nearly all actives have a fitted effect of over 70% in size
% is set by controls: 0 for no effect and ±100 for the full control effect.

Sequence of Nucleoprotein (Lymphocytic choriomeningitis virus (strain Armstrong)) (P09992 whole entry, looked up): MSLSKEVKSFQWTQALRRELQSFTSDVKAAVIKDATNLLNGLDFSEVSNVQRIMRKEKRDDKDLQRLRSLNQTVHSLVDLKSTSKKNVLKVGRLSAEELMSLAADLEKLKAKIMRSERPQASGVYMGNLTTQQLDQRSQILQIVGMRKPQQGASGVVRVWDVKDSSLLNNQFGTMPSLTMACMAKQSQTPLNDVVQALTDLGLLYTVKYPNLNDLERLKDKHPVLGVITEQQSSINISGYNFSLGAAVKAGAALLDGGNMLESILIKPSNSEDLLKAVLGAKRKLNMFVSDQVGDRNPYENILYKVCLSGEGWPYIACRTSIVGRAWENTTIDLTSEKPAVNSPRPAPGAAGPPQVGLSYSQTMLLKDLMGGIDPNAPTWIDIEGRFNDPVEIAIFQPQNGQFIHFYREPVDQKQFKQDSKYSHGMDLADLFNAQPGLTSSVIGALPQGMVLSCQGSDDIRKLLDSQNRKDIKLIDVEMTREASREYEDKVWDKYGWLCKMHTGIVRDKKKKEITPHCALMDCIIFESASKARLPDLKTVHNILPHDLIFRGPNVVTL

COc1cc2c(Nc3ccc(Br)cc3F)ncnc2cc1OCC1CCN(C)CC1
inactive: Potency [1] | Potency [2] | Potency [3] | Potency [4]

CCN(CC)C(=O)/C(C#N)=C/c1cc(O)c(O)c([N+](=O)[O-])c1
inactive: Potency [1] | Potency [2] | Potency [3] | Potency [4]

CCc1cc(C(N)=S)ccn1
inactive: Potency [1] | Potency [2] | Potency [3] | Potency [4]

COc1cc(C(=O)N2CCOCC2)cc(OC)c1OC
inactive: Potency [1] | Potency [2] | Potency [3] | Potency [4]

CC(=O)OCC(COC(C)=O)OC(C)=O
inactive: Potency [1] | Potency [2] | Potency [3] | Potency [4]

CCOC(=O)C(O)c1ccccc1 (centres undefined)
inactive: Potency [1] | Potency [2] | Potency [3] | Potency [4]

O=C(O)Cc1csc(-c2ccc(Cl)cc2)n1
inactive: Potency [1] | Potency [2] | Potency [3] | Potency [4]

CC(=O)OCC(=O)[C@@]1(O)[C@H](C)C[C@H]2[C@@H]3CCC4=CC(=O)C=C[C@]4(C)[C@@]3(F)[C@@H](O)C[C@@]21C
inactive: Potency [1] | Potency [2] | Potency [3] | Potency [4]

NC(=O)NC1NC(=O)NC1=O (centres undefined)
inactive: Potency [1] | Potency [2] | Potency [3] | Potency [4]

CC[N+](CC)(CC)CCOc1cccc(OCC[N+](CC)(CC)CC)c1OCC[N+](CC)(CC)CC
inactive: Potency [1] | Potency [2] | Potency [3] | Potency [4]

Oc1c(Br)cc(Br)c2cccnc12
inactive: Potency [1] | Potency [2] | Potency [3] | Potency [4]

CCCCCCCCCCC[C@@H](C[C@@H]1OC(=O)[C@H]1CCCCCC)OC(=O)[C@H](CC(C)C)NC=O
inactive: Potency [1] | Potency [2] | Potency [3] | Potency [4]

CCOC(=O)O[C@]1(C(=O)OCCl)CC[C@H]2[C@@H]3CCC4=CC(=O)C=C[C@]4(C)[C@H]3[C@@H](O)C[C@@]21C
inactive: Potency [1] | Potency [2] | Potency [3] | Potency [4]

CCn1cc(C(=O)O)c(=O)c2cnc(N3CCNCC3)nc21
inactive: Potency [1] | Potency [2] | Potency [3] | Potency [4]

NC(=O)c1cc[n+](CC2=C(C(=O)[O-])N3C(=O)[C@@H](NC(=O)Cc4cccs4)[C@H]3SC2)cc1
inactive: Potency [1] | Potency [2] | Potency [3] | Potency [4]

Cc1cnc(NS(=O)(=O)c2ccc(N)cc2)nc1
inactive: Potency [1] | Potency [2] | Potency [3] | Potency [4]

C[C@]12C=CC(=O)C=C1[C@@H](F)C[C@@H]1[C@@H]2[C@@H](O)C[C@@]2(C)[C@H]1CC[C@]2(O)C(=O)CO
inactive: Potency [1] | Potency [2] | Potency [3] | Potency [4]

CCCC(=O)Nc1ccc(O)c(C(C)=O)c1
inactive: Potency [1] | Potency [2] | Potency [3] | Potency [4]

CC1CN(c2cc3c(cc2F)c(=O)c(C(=O)O)cn3-c2ccc(F)cc2F)CCN1 (centres undefined)
inactive: activity change, negative = inhibition [1] 7.88% [at 5.82 µM] | activity change, negative = reduced viability [2] 9.98% [at 5.82 µM] | activity change, negative = lower viability [3] 2.49% [at 5.82 µM] | activity change, negative = inhibition [4] -0.151% [at 5.82 µM]

OCCN1CCN(CC/C=C2/c3ccccc3Sc3ccc(C(F)(F)F)cc32)CC1
inactive: Potency [1] | Potency [2] | Potency [3] | Potency [4]

CCCCCC=CCC=CCCCCCCCC(=O)OCC
inactive: Potency [1] | Potency [2] | Potency [3] | Potency [4]

CCOc1ccc(NC(=O)CC(C)O)cc1 (centres undefined)
inactive: Potency [1] | Potency [2] | Potency [3] | Potency [4]

CO/N=C(/C(=O)N[C@@H]1C(=O)N2C(C(=O)[O-])=C(C[n+]3ccn4ncccc43)CS[C@H]12)c1nsc(N)n1
inactive: Potency [1] | Potency [2] | Potency [3] | Potency [4]

CCCCOC(=O)CC(CC(=O)OCCCC)(OC(C)=O)C(=O)OCCCC
inactive: Potency [1] | Potency [2] | Potency [3] | Potency [4]

O=C(Nc1ccc(Cl)c(Cl)c1)C1CC1
inactive: Potency [1] | Potency [2] | Potency [3] | Potency [4]

NS(=O)(=O)c1cc2c(cc1Cl)NC(C(Cl)Cl)NS2(=O)=O (centres undefined)
inactive: Potency [1] | Potency [2] | Potency [3] | Potency [4]

CC(C)[C@H](N)C(=O)OCCOCn1cnc2c(=O)[nH]c(N)nc21
inactive: Potency [1] | Potency [2] | Potency [3] | Potency [4]

CSCC[C@H](NC(=O)[C@H](Cc1c[nH]c2ccccc12)NC(=O)CCNC(=O)OC(C)(C)C)C(=O)N[C@@H](CC(=O)O)C(=O)N[C@@H](Cc1ccccc1)C(N)=O
inactive: Potency [1] | Potency [2] | Potency [3] | Potency [4]

Cc1cccn2c(=O)c(-c3nnn[nH]3)cnc12
inactive: Potency [1] | Potency [2] | Potency [3] | Potency [4]

c1ccc2sc(SN3CCOCC3)nc2c1
inactive: Potency [1] | Potency [2] | Potency [3] | Potency [4]

Cc1cc(NS(=O)(=O)c2ccc(N)cc2)nc(C)n1
inactive: Potency [1] | Potency [2] | Potency [3] | Potency [4]

Nc1ccc(S(=O)(=O)NC(=O)c2ccccc2)cc1
inactive: Potency [1] | Potency [2] | Potency [3] | Potency [4]

Cc1nc(-c2ccc(Cl)cc2)oc1COC(C)(C)C(=O)O
inactive: Potency [1] | Potency [2] | Potency [3] | Potency [4]

CC(C)(Oc1ccc(Cl)cc1)C(=O)OCCCOC(=O)C(C)(C)Oc1ccc(Cl)cc1
inactive: Potency [1] | Potency [2] | Potency [3] | Potency [4]

CC(NN)c1ccccc1 (centres undefined)
inactive: Potency [1] | Potency [2] | Potency [3] | Potency [4]

CC[N+](C)(CC)CCOC(=O)C1c2ccccc2Oc2ccccc21
inactive: Potency [1] | Potency [2] | Potency [3] | Potency [4]

CCCc1c(OCCCCc2nn[nH]n2)ccc(C(C)=O)c1O
inactive: Potency [1] | Potency [2] | Potency [3] | Potency [4]

COc1cc(/C=C/C(N)=O)cc(OC)c1OC
inactive: Potency [1] | Potency [2] | Potency [3] | Potency [4]

C[C@@H](CN1CC(=O)NC(=O)C1)N1CC(=O)NC(=O)C1
inactive: Potency [1] | Potency [2] | Potency [3] | Potency [4]

COc1ccc2cc1Oc1cc3c(cc1OC)CC[N+](C)(C)[C@H]3Cc1ccc(cc1)Oc1c(OC)c(OC)cc3c1[C@@H](C2)[N+](C)(C)CC3
inactive: Potency [1] | Potency [2] | Potency [3] | Potency [4]

N#Cc1ccc(C(c2ccc(C#N)cc2)n2cncn2)cc1
inactive: Potency [1] | Potency [2] | Potency [3] | Potency [4]

C[C@H](CS)C(=O)N1CCC[C@H]1C(=O)O
inactive: Potency [1] | Potency [2] | Potency [3] | Potency [4]

O=C1[C@@H]2[C@H]3CC[C@H](C3)[C@@H]2C(=O)N1CCCCN1CCN(c2ncccn2)CC1
inactive: Potency [1] | Potency [2] | Potency [3] | Potency [4]

CCOC(=O)NNc1ccc(N(CC)CC(C)O)nn1 (centres undefined)
inactive: Potency [1] | Potency [2] | Potency [3] | Potency [4]

Cn1c(=O)c2[nH]c(Br)nc2n(C)c1=O
inactive: Potency [1] | Potency [2] | Potency [3] | Potency [4]

CC(C)(CO)[C@@H](O)C(=O)NCCCO
inactive: Potency [1] | Potency [2] | Potency [3] | Potency [4]
